PubChem BioAssay (NCI)
The panel holds about 83,000 compounds, 20% with a hit somewhere; the sample as a whole holds those more often.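 Compound tested at a single concentration for 48 hours in 96-well plates; a percent growth value below 10 was scored as active.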 A number with no mark means an inactive call. Active and inactive are the calls of the source.

test system: HT29 colon; assay: NCI-60 one-dose screen, 48 h (100 = growth as untreated, 0 = no growth, -100 = all killed); conditions: 10 µM unless noted

Compound	growth
CCCCOc1ccc(NC(=O)n2nc(NC(C)=O)c3cc(NC(C)=O)ccc32)cc1	85.5%
CSc1ncnc2c1ncn2C1CCCO1 (configuration not stated)	99.7%
Oc1ccccc1N=Cc1c(O)ccc2ccccc12	82.9%
Cn1c2ccccc2c2c3[nH]c(=O)[nH]c(=O)c3c3c4ccccc4n(C)c3c21	14.4%
CCOC(=O)c1c2ncccc2n2c(=O)n(-c3ccc(Cl)cc3)nnc12	108%
O=C(COc1cccc(/C=C2/Oc3ccccc3C2=O)c1)Nc1nccs1	84.2%
NS(=O)(=O)c1ccc(Nc2nc3n[nH]c(Nc4ccccc4)c3c(=O)[nH]2)cc1	101%
OCCNCCNc1c2ccccc2nc2ccccc12	58%
COc1ccc(OCC(=O)Nc2ccc(-c3nc4ccccc4s3)cc2C)cc1	91.7%
CCCCNP1(NCCCC)=NP(NCCCC)(NCCCC)=NP(NCCCC)(NCCCC)=NP(NCCCC)(NCCCC)=N1	11.9%
COCCCN=C(N)c1ccc(NC(=O)c2ccc(C(=O)Nc3ccc(C(N)=NCCCOC)cc3)cc2)cc1	110%
Cn1c2ccccc2c2c3c(c4c5ccccc5[nH]c4c21)C(=O)N(N)C3=O	60.3%
CCN(CC)Cc1cc(Nc2c3ccccc3nc3cc(Cl)ccc23)ccc1O	-38.3% (active)
COc1nc2c(cc1S(=O)(=O)c1ccccc1)CCc1c-2cnn1-c1ccc(Cl)cc1	89.3%
CN(CC(=O)N(Cc1ccc(C2CCCCC2)cc1)c1ccc(C(=O)NO)cc1)S(=O)(=O)c1c(F)c(F)c(F)c(F)c1F	0.552% (active)
COc1cc(-c2nc3ccccc3s2)ccc1NC(=O)COc1ccc(Cl)cc1	34.9%
CSc1[nH]c2ncnc(N)c2c1C#N	97.9%
O=C1Nc2c(ccc(Cl)c2Cl)/C1=C/c1cc(Br)c(O)c(Br)c1	56.6%
NS(=O)(=O)N(c1cc(C(F)(F)F)cc(C(F)(F)F)c1)C1CCN(Cc2ccc(F)cc2)CC1	8.44% (active)
COc1nc2c(cc1S(=O)(=O)c1ccccc1)CCc1c-2cnn1Cc1ccccc1	13.9%
CN1CCN(Cc2ccc(NC(=O)c3[nH]ncc3Nc3ccnc4ccsc34)cc2)CC1	30.1%
CC1(C)CC(C(=O)OCCCCCCCCCCC[P+](c2ccccc2)(c2ccccc2)c2ccccc2)C(C)(C)N1O (configuration not stated)	-33.9% (active)
C=CC[N+]1(CC)CCN=C1CCCCCCCCCCCCCCCCC (configuration not stated)	-100% (active)

test system: SNB-75 CNS; assay: as above; conditions: 10 µM unless noted

Compound	growth
CC(=O)Nc1ccc2c(c1)c(NC(C)=O)nn2C(=O)Nc1ccc(Cc2ccccc2)cc1	106%
Cc1ccc2c(c1)O/C(=C\c1cccc(OCC(=O)c3ccccc3)c1)C2=O	93.4%
Nc1nc(SCc2ccccc2)c2ncn(C3CCCC3)c2n1	126%
Cn1c2ccccc2c2c3c(c4c5ccccc5n(CCCCCC#N)c4c21)C(=O)N(O)C3=O	17.2%
CCN(CC)Cc1cc(Nc2c3ccc(Cl)cc3nc3c(C)cccc23)ccc1O	-99.4% (active)
CS(=O)(=O)c1ccc(-c2cnc3ccc(-c4cccc(S(C)(=O)=O)c4)nn23)cc1	12.4%
COc1ccc(CCN2CCCn3c2nc2ccccc2c3=O)cc1	17.5%
CC#CC#Cc1cccc(=O)o1	82.4%
c1ccc2c(Nc3cccc4ccccc34)cccc2c1	20.8%
c1ccc(CSc2ncnc3nc[nH]c23)nc1	97.2%
O=C(O)c1cccnc1Br	86.2%
COc1ccc(-c2cc(-c3cccnc3)nc3sc4c(=O)n(-c5ccc(C)cc5)cnc4c23)cc1OC	74.9%
CNC(=O)c1cc(Oc2ccc3nc(NC(=O)Nc4ccc(CN5CCOCC5)c(C(F)(F)F)c4)sc3c2)ccn1	59.4%
CCN(CC)CCCC(C)NCCCNc1cccc2cccnc12 (configuration not stated)	89.9%
CCCCN(CCCC)Cc1c(C)[nH]c2cc(OC)ccc2c1=O	89.5%
O=C1C[C@H](Sc2nc(-c3ccc(F)cc3)cc(C(F)(F)F)n2)[C@H]2CO[C@@H]1O2	98.3%
CCCCOc1ccc(NC(=O)n2nc(NC(C)=O)c3cc(NC(C)=O)ccc32)cc1	114%
CSc1ncnc2c1ncn2C1CCCO1 (configuration not stated)	83.2%
Oc1ccccc1N=Cc1c(O)ccc2ccccc12	69.8%
Cn1c2ccccc2c2c3[nH]c(=O)[nH]c(=O)c3c3c4ccccc4n(C)c3c21	-38.4% (active)

Compound	growth
CCOC(=O)c1c2ncccc2n2c(=O)n(-c3ccc(Cl)cc3)nnc12	86.7%
O=C(COc1cccc(/C=C2/Oc3ccccc3C2=O)c1)Nc1nccs1	84.8%
NS(=O)(=O)c1ccc(Nc2nc3n[nH]c(Nc4ccccc4)c3c(=O)[nH]2)cc1	70.8%
OCCNCCNc1c2ccccc2nc2ccccc12	93.3%
COc1ccc(OCC(=O)Nc2ccc(-c3nc4ccccc4s3)cc2C)cc1	83.4%
CCCCNP1(NCCCC)=NP(NCCCC)(NCCCC)=NP(NCCCC)(NCCCC)=NP(NCCCC)(NCCCC)=N1	8.44% (active)
COCCCN=C(N)c1ccc(NC(=O)c2ccc(C(=O)Nc3ccc(C(N)=NCCCOC)cc3)cc2)cc1	86.4%
Cn1c2ccccc2c2c3c(c4c5ccccc5[nH]c4c21)C(=O)N(N)C3=O	63.9%
CCN(CC)Cc1cc(Nc2c3ccccc3nc3cc(Cl)ccc23)ccc1O	-100% (active)
COc1nc2c(cc1S(=O)(=O)c1ccccc1)CCc1c-2cnn1-c1ccc(Cl)cc1	92.3%
CN(CC(=O)N(Cc1ccc(C2CCCCC2)cc1)c1ccc(C(=O)NO)cc1)S(=O)(=O)c1c(F)c(F)c(F)c(F)c1F	84.5%
COc1cc(-c2nc3ccccc3s2)ccc1NC(=O)COc1ccc(Cl)cc1	21.3%
CSc1[nH]c2ncnc(N)c2c1C#N	82.5%
O=C1Nc2c(ccc(Cl)c2Cl)/C1=C/c1cc(Br)c(O)c(Br)c1	70.2%
NS(=O)(=O)N(c1cc(C(F)(F)F)cc(C(F)(F)F)c1)C1CCN(Cc2ccc(F)cc2)CC1	55.3%
COc1nc2c(cc1S(=O)(=O)c1ccccc1)CCc1c-2cnn1Cc1ccccc1	72.1%
CN1CCN(Cc2ccc(NC(=O)c3[nH]ncc3Nc3ccnc4ccsc34)cc2)CC1	20.5%
CC1(C)CC(C(=O)OCCCCCCCCCCC[P+](c2ccccc2)(c2ccccc2)c2ccccc2)C(C)(C)N1O (configuration not stated)	-57.9% (active)
C=CC[N+]1(CC)CCN=C1CCCCCCCCCCCCCCCCC (configuration not stated)	-92.1% (active)
